Reference: PubChem BioAssay (NCI)
About 83,000 compounds went through this panel and 20% of them were active in at least one assay; those are over-represented in the sample as a whole.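 The endpoint reported here, percent growth, reads 100 for growth as untreated, 0 for no net growth and -100 for all cells dead.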 Values without a mark were called inactive. The source made the active and inactive calls. Rule for the calls: active = growth percent below 10; inactive = the rest.

Tested on: U251 CNS
Assay: NCI-60 one-dose screen, 48 h (100 = growth as untreated, 0 = no growth, -100 = all killed)
Conditions: 10 µM unless noted

| Structure (SMILES) | growth |
| --- | --- |
| CC1=C(CNO)C2=C(C)C3(CC3)[C@@](C)(O)C(=O)C2=C1 | -13.6% (active) |
| COc1ccc(O)c(CNC(=O)CN2CCCC2=O)c1 | 103% |
| CN1CCCCC1C(C)(O)c1ccccc1 (configuration not stated) | 101% |
| COC(=O)CC[C@H](Cc1ccccc1)NC(=O)c1csc([C@@H](C[C@H](C(C)C)N(C)C(=O)[C@@H](NC(=O)[C@H]2CCCCN2C)C(C)C)OC(C)=O)n1 | 12.5% |
| COc1ccc(N(CC(=O)NCCC[Te]c2ccccc2)C(=O)CNC(=O)OC(C)(C)C)cc1 | 12.4% |
| COC(=O)[C@@H](C)C[C@H](Cc1ccccc1)NC(=O)c1csc([C@@H](C[C@H](C(C)C)N(C)C(=O)[C@@H](NC(=O)[C@H]2CCCCN2C)C(C)C)OC(C)=O)n1 | -1.97% (active) |
| COC1OC(CO)C(O)C(O)[CH]1[Hg][O]C(C)=O (configuration not stated) | 67.7% |
| CC12CC=CCC1CCC1C2CCC2(C)C(c3ccc(=O)oc3)CCC12O (configuration not stated) | -73.3% (active) |
| O=C1C2CC=CCC2C(=O)N1SC(Cl)(Cl)Cl (configuration not stated) | 98.8% |
| CCOC(=O)[C@@H](C)C[C@H](Cc1ccccc1)NC(=O)c1nc([C@@H](C[C@H](C(C)C)N(C)C(=O)[C@@H](NC(=O)[C@H]2CCCCN2C)C(C)C)OC(C)=O)sc1CCOCc1ccccc1 | -32.4% (active) |
| COP(=S)(N1CC1)N1CC1 | 108% |
| COC(=O)[C@@H](C)C[C@H](Cc1ccccc1)NC(=O)c1nc([C@@H](C[C@H](C(C)C)N(C)C(=O)[C@@H](NC(=O)[C@H]2CCCCN2C)C(C)C)OC(C)=O)sc1C(C)C | 6.19% (active) |
| COC(=O)[C@@]1(O)C[C@H]2O[C@]1(C)n1c3ccccc3c3c4c(c5c6ccccc6n2c5c31)C(=O)NC4 | -67.1% (active) |
| N/C(=N\N=C\c1ccc(-c2ccccc2)cc1)N[N+](=O)[O-] | 31.1% |
| COc1ccc([As]=[As]c2ccc(OC)c(NCS(=O)(=O)O)c2)cc1NCS(=O)(=O)O (configuration not stated) | -43% (active) |
| C1CCC([PH+](C2CCCCC2)C2CCCCC2[PH+](C2CCCCC2)C2CCCCC2)CC1.O=C(C1[CH-]CCCC1)C1CCCC[N-]1.[Au] (configuration not stated) | -84.1% (active) |
| O=P1(NCCCl)OCCCN1CCCl (configuration not stated) | 117% |
| O=C([O][Hg][c]1ccccc1)c1ccccc1 | -31.9% (active) |
| CC(CO)NC1CCCCC1 (configuration not stated) | 98.9% |

| Structure (SMILES) | growth |
| --- | --- |
| C[C@@]12CC=C3c4nc(Nc5cccc(O)c5)sc4CC[C@]3(C)[C@H]1CC[C@]1(C)C(=O)CC[C@@H]21 | 18.8% |
| COC(=O)[C@@H](C)C[C@H](Cc1ccccc1)NC(=O)c1csc([C@@H](C[C@H](C(C)C)N(C)C(=O)[C@@H](NC(=O)[C@H]2CCCCN2C)c2ccc(F)cc2)OC(C)=O)n1 | 4.87% (active) |
| OCCCCCNC1CCCCC1 | 101% |
| COc1cc(/C=C/[N+](=O)[O-])c([N+](=O)[O-])cc1OC | 15.7% |
| NC(CCl)CCl | 99.8% |
| O=[N+]([O-])CC(c1ccccc1Cl)c1c(-c2ccccc2)[nH]c2ccccc12 (configuration not stated) | 34.8% |
| C#Cc1ccc2c(c1)C(c1ccccc1)=NCC(=O)N2C | 36.9% |
| CN(C)C(=O)Oc1ccccc1 | 103% |
| OCCNC(Cc1ccccc1)c1ccc2c(c1)OCO2 (configuration not stated) | 92.9% |
| Nc1ccc2c(c1)Cc1cc(Br)ccc1-2 | 104% |
| C#Cc1ccc2c(c1)C(c1ccccc1F)=NCC(=O)N2C | 39.7% |
| O=C([O][Hg][CH2]C1OCCOC1[CH2][Hg][O]C(=O)c1ccccc1)c1ccccc1 (configuration not stated) | 43% |
| C[C@@H]1O[C@@H](O[C@H]2C[C@@H](O)[C@]3(CO)C4C(CC[C@]3(O)C2)[C@@]2(O)CC[C@H](C3=CC(=O)OC3)[C@@]2(C)C[C@H]4O)[C@H](O)[C@H](O)[C@H]1O (some centres not stated) | -97.3% (active) |
| CC1=C(CN)C2=C(C)C3(CC3)[C@@](C)(O)C(=O)C2=C1 | 84% |
| COC(C(=O)[C@@H](O)[C@@H](C)O)[C@@H]1Cc2cc3cc(O[C@H]4C[C@@H](O[C@H]5C[C@@H](O)[C@H](O)C(C)O5)[C@H](O)C(C)O4)c(C)c(O)c3c(O)c2C(=O)[C@H]1O[C@H]1C[C@@H](O[C@H]2C[C@@H](O[C@H]3C[C@@H](O)[C@@H](O)C(C)O3)[C@@H](O)C(C)O2)[C@H](O)C(C)O1 (some centres not stated) | 1.11% (active) |
| C[C@]12CC[C@@H]3c4ccc(Oc5nc(N6CC6)nc(N6CC6)n5)cc4CC[C@H]3[C@@H]1CCC2=O | 31.9% |
| CC(=O)Nc1ccc(NC(=O)c2ccc([As](O)O)cc2)cc1 | 56.5% |
| CCC(C)(C)[C@H](NC(=O)[C@H]1CCCCN1C)C(=O)N(C)[C@H](C[C@@H](OC(C)=O)c1nc(C(=O)N[C@@H](Cc2ccccc2)C[C@H](C)C(=O)O)cs1)C(C)C | 12.1% |
